{"source": "PubChem BioAssay (EPA / NIEHS)", "key": {"[1]": {"assay": "CCTE_Mundy_HCI_Cortical_Synap_Neur_Matur_NeuriteCount: CCTE's Synaptogenesis and Neurite Maturation Assay in rat cortical cells for Neurite Count, Mundy Lab (AID 2284222; active = hit-call score of the fitted dose curve at least 0.9, where 1 is the maximum; inactive = score below 0.9)", "in_short": "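Rat primary cortical cells; AraC added at DIV 5, chemicals dosed with media change at DIV 7 through DIV 12. MAP2/synaptophysin/Hoechst immunostaining, high-content imaging of neurite number; fitted relative to DMSO.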"}, "[2]": {"assay": "UKN2_HCS_IMR90_cell_viability: Viability Assessment in the University of Konstanz (UKN) Leist Lab Neural Crest Cell Migration Assay in human induced IMR90 Pluripotent Stem Cells (UKN2) (AID 2284233; active = hit-call score of the fitted dose curve at least 0.9, where 1 is the maximum; inactive = score below 0.9)", "in_short": "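Neural crest cells derived from IMR90 iPSC migrate into a stopper-free zone for 24 h in EGF/FGF medium, then are exposed to compound for 24 h. Viability assessed by calcein-AM and Hoechst staining with high-content imaging, fitted bidirectionally versus DMSO.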"}, "[3]": {"assay": "CCTE_Mundy_HCI_Cortical_NOG_BPCount: CCTE's Neurite Outgrowth Assay in rat cortical cells for Branch Point Count, Mundy Lab (AID 2284237; active = hit-call score of the fitted dose curve at least 0.9, where 1 is the maximum; inactive = score below 0.9;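 note: branch points counted about two days after chemical exposure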)", "in_short": "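Measured 50.33 h after dosing, this morphology endpoint uses rat primary cortical cultures labelled for betaIII-tubulin. Branch points are quantified by high-content imaging, with DMSO as negative control and baseline.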"}, "[4]": {"assay": "CCTE_Mundy_HCI_hNP1_CellTiter: CCTE's Cell Titer-Glo 2 Assay in human neuroprogenitor cells for Viability, Mundy Lab (AID 2284241);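 note: a hit is a drop in ATP luminescence versus DMSO meaning reduced viability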", "in_short": "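Viability read as luminescent ATP content (CellTiter-Glo, 30 min room temperature) twenty-four hours after dosing, relative to DMSO. Cells: WA09-derived hNP1 neuroprogenitors on poly-L-ornithine/laminin, plated 40 to 44 hours before chemical.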"}, "[5]": {"assay": "IUF_NPC4_neurite_area_120hr: Leibniz Research Institute for Environmental Medicine (IUF) 120-hour Neuronal Morphology Assay for Neurite Area (NPC4) (AID 2284305)", "in_short": "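Human fetal neural progenitor spheres (0.3 mm) plated on poly-D-lysine/laminin in N2 differentiation medium, exposed 120 h (7 concentrations, DMSO ≤0.1%, half-medium refresh day 3). Fixed, TUBB3 immunostained; mean neurite area per neuron by Omnisphero skeletonization.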"}, "[6]": {"assay": "CCTE_Mundy_HCI_iCellGluta_NOG_NeuronCount: CCTE's Neurite Outgrowth Assay in iCellGluta cells for Neuron Count, Mundy Lab (AID 2284340);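 note: cells fixed about 48 h after compound addition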", "in_short": "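Neuron count read by automated high-content imaging of Hoechst 33342 and betaIII-tubulin/Alexa Fluor-488 labelling in human iPSC glutamatergic neurons. Activity fitted relative to DMSO.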"}, "[7]": {"assay": "CCTE_Mundy_HCI_iCellGluta_NOG_NeuriteCount: CCTE's Neurite Outgrowth Assay in iCellGluta cells for Neurite Count, Mundy Lab (AID 2284342);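 note: chemical exposure about 48 hours starting 2 hours after plating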"}}, "note": "Inconclusive results are not listed. The source made the active and inactive calls. Rule for the calls, unless noted: active = hit-call score of the fitted dose curve at least 0.9, where 1 is the maximum; inconclusive = response in the unintended direction; inactive = score below 0.9."}
{"smiles": "Cc1c(O)cccc1C(=O)N[C@@H](CSc1ccccc1)[C@H](O)CN1C[C@H]2CCCC[C@H]2C[C@H]1C(=O)NC(C)(C)C", "values": [{"measurement": "AC50", "setting": "[1]", "result": "5.46 µM (active)"}, {"measurement": "outcome", "setting": "[2]", "result": "inactive"}, {"measurement": "AC50", "setting": "[3]", "result": "15.4 µM (active)"}, {"measurement": "AC50", "setting": "[4]", "result": "11.1 µM (active)"}, {"measurement": "AC50", "setting": "[5]", "result": "8.75 µM (active)"}, {"measurement": "AC50", "setting": "[6]", "result": "39.4 µM (active)"}, {"measurement": "AC50", "setting": "[7]", "result": "37.4 µM (active)"}]}
